This note sets out measurements from PubChem BioAssay (NCI).

Each structure is given as a SMILES string. This is part of a sample that, as a whole, favours compounds with a hit. Of some 83,000 tested, about 20% had one in any assay.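 Results are percent growth after 48 hours of single-concentration exposure. 100 means growth as in untreated cells, lower positive values show inhibition; negative values down to -100 show cell death.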 Unmarked numbers belong to inactive results. The source made the active and inactive calls. The calls were made as follows: active = growth percent below 10; inactive = the rest.

What all share (test): NCI-60 one-dose screen, 48 h (100 = growth as untreated, 0 = no growth, -100 = all killed)
What all share (conditions): 10 µM unless noted

Assay [1] relates to SK-MEL-2 melanoma.
Assay [2] has as its system EKVX NSCLC.
Assay [3] relates to SN12C renal.
For assay [4], the system named is UO-31 renal.
Assay [5] has as its system TK-10 renal.
Assay [6] deals with ACHN renal.
In assay [7] the test system is CAKI-1 renal.
Assay [8] has as its system CCRF-CEM leukemia.
Assay [9] concerns MOLT-4 leukemia.
For assay [10], the system named is SR leukemia.
Assay [11] concerns RPMI-8226 leukemia.
The subject of assay [12] is OVCAR-8 ovarian.
Assay [13] deals with OVCAR-5 ovarian.
Assay [14] has as its system OVCAR-4 ovarian.
In assay [15] the test system is SK-OV-3 ovarian.
Assay [16] relates to IGROV1 ovarian.
For assay [17], the system named is OVCAR-3 ovarian.
Assay [18] relates to HS 578T breast.
For assay [19], the system named is NCI/ADR-RES ovarian.
In assay [20] the test system is A498 renal.

As for `C=CC(=O)N[C@@H](Cc1ccc(-c2cc(Cl)cc(Cl)c2)cc1)[C@@H](O)[C@H](O)C(=O)O`, the growth in [1] is 97%; in assay [2], 93%; in assay [3], 95.7%; in assay [4], 84%; in assay [5] it was 99.3%; in [6] it was 100%. The growth in [7] is 91.6%; in [8] it was 105%; in assay [9], 93.3%; in assay [10], 92.8%; in assay [11], 105%; in assay [12] it was 85.9%. Further, the growth is 86.8% in assay [13]; 99.9% in [14]; 91.6% in [15]; 105% in [16]; 114% in [17]; 92.9% in [18]. The growth in assay [19] is 95.6%.
For the compound `O=C1NC(=S)S/C1=C\N1N=C(c2ccc(Cl)cc2)CC1c1ccc(F)cc1` (configuration not stated), the growth was 95.5% in assay [1]; 76% in assay [2]; 96.5% in assay [3]; 60.1% in assay [4]; 101% in [5]; 87.2% in assay [6]. The growth was 85.4% in [7]; 65.5% in [8]; 45.1% in assay [9]; 46.9% in assay [10]; 69.7% in assay [11]; 81.3% in assay [12]. Moreover, the growth in [13] is 94.7%; in assay [14], 91.4%; in assay [16] it was 96.2%; in [17], 86.4%; in assay [18], 84.8%; in assay [19], 87%.
In the case of `CCCN1CCN(c2ccc3nc(-c4ccc5nc(-c6cc(OC)c(OC)c(OC)c6)[nH]c5c4)[nH]c3c2)CC1`, the growth in [1] was 70.9%; in [2], 109%; in assay [3] it was 85.4%; in assay [4], 86.5%; in [5], 125%; in [6], 96.4%. For the same compound, the growth is 105% in assay [7]; 41.2% in assay [8]; 62.6% in assay [9]; 34.6% in [10]; 95.3% in [11]; 75.5% in [12]. Further, the growth in [13] is 116%; in assay [14] it was 89.9%; in [16], 101%; in [17] it was 76.9%; in assay [18] it was 54.1%; in assay [19] it was 100%.
With `Cc1cc(N(CCCNc2ccnc3cc(Cl)ccc23)Cc2ccccn2)nc(N2CCOCC2)n1`, the growth is 97.9% in assay [1]; 89.5% in assay [2]; 95.6% in assay [3]; 63.9% in assay [4]; 110% in assay [5]; 101% in [6]. Besides, the growth in assay [7] is 87.8%; in [20], 92.5%; in assay [11] it was 85.2%; in assay [12], 81.7%; in [13] it was 95.8%; in [14], 82.3%. Also, the growth in assay [15] is 88.5%; in assay [16], 82.2%; in assay [17] it was 97.6%; in [18], 80.9%; in [19] it was 88.6%.
For `COc1cc(CNC(=O)/C=C/C=C/c2ccc3c(c2)OCO3)ccc1OCc1cn(-c2ccc(Cl)c(Cl)c2)nn1`, the growth was -37.3% (active) in assay [1]; 13.1% in assay [2]; 34.1% in [3]; 45.5% in [4]; -11.4% (active) in [5]; -51% (active) in assay [6]. In addition, the growth in assay [7] is -17% (active); in [8], 57.7%; in [9] it was -12.2% (active); in [10] it was 24.8%; in [11], 20.9%; in [12] it was 11.3%. For the same compound, the growth is -19.8% (active) in [13]; -62.7% (active) in [14]; 6.63% (active) in assay [16]; -62.8% (active) in assay [17]; 7.23% (active) in assay [18]; 15.9% in assay [19].
As to `C=C(CNCCc1ccc(O)cc1)[C@@H]1CC[C@]2(COC3CCCCO3)CC[C@]3(C)[C@H](CC[C@@H]4[C@@]5(C)CCC(NCCO)C(C)(C)[C@@H]5CC[C@]43C)[C@@H]12` (some centres not stated), the growth in assay [1] is -81.3% (active); in assay [2], -77.5% (active); in [3], -92.2% (active); in [4], -97.3% (active); in assay [5] it was -89.7% (active); in assay [6] it was -99.2% (active). For the same compound, the growth is -92.1% (active) in assay [7]; -1.47% (active) in assay [20]; -56.8% (active) in assay [11]; -85.1% (active) in [12]; -93.1% (active) in assay [13]; -91.5% (active) in assay [14]. Besides, the growth is -48.9% (active) in assay [15]; -83.9% (active) in [16]; -94.4% (active) in [17]; -51.5% (active) in assay [18]; -79.3% (active) in [19].
Turning to `CC1=NN(c2cccc(Cl)c2)C(=O)/C1=C\c1cn(CC(O)CN2CCCCC2)c2ccccc12` (configuration not stated), the growth was 73.8% in [1]; 88% in assay [2]; 66.3% in [3]; 67% in assay [4]; 71.7% in [5]; 38.6% in [6]. In addition, the growth in [7] was 24%; in assay [8], 41.9%; in assay [9], 48.3%; in assay [10] it was -8.32% (active); in [11], 34.8%; in assay [12] it was 76.6%. For the same compound, the growth is 83.9% in assay [13]; 75.9% in [14]; 94.6% in [15]; 49.8% in assay [16]; 57.7% in [17]; 91.1% in [18]. Besides, the growth in assay [19] is 75.3%.
In the case of `COc1cc2ccccc2cc1C(=O)NC(=S)Nc1ccc(-c2nc3ccccc3[nH]2)cc1`, the growth is 105% in [1]; 89.9% in [2]; 83.4% in assay [3]; 89.8% in [4]; 83.4% in [5]; 99.2% in assay [6]. For the same compound, the growth in [7] was 90.7%; in [8], 79.2%; in [9], 91.1%; in [10], 28.3%; in [11], 71.5%; in assay [12], 93.1%. Further, the growth in assay [13] was 103%; in [14], -35.9% (active); in [16], 83.2%; in assay [17], 55%; in assay [18] it was 30.7%; in assay [19] it was 59.4%.
As to `O=C(NCc1cn(Cc2cccc(Oc3ccccc3)c2)nn1)c1cccnc1NCc1ccc(Cl)cc1`, the growth in assay [1] was 13.9%; in assay [2] it was 30.7%; in assay [3], 40.9%; in [4] it was 30.5%; in assay [5], 62.2%; in assay [6], 41.9%. For the same compound, the growth in assay [7] was 32.2%; in assay [20], -4.32% (active); in assay [9], 14.6%; in assay [11] it was -9.55% (active); in assay [12], 32.6%; in assay [13] it was 51.5%. Further, the growth in [14] was 43.8%; in [15], 21.4%; in assay [16], 60.1%; in assay [17], 2.33% (active); in assay [18], 23.8%; in assay [19] it was 0.306% (active).
`O=C(O)C1C[C@](O)(c2ccc(F)cc2)[C@@H](c2ccc(F)cc2)O1` (some centres not stated): the growth in [1] was 102%; in assay [2], 105%; in assay [3] it was 116%; in [4] it was 78.5%; in assay [5], 108%; in [6], 116%. The growth in assay [7] is 40.5%; in assay [20] it was 156%; in [10] it was 73.8%; in [11], 69.1%; in assay [12], 95.1%; in [13], 90.8%. Moreover, the growth in assay [14] is 107%; in assay [15], 97.5%; in assay [16] it was 71.8%; in assay [17], 146%; in [18], 124%; in assay [19] it was 96.5%.
As for `COc1ccc(Oc2nc(Nc3ccc(N4CCOCC4)nc3)ncc2NC(=O)c2cc(OC)cc(OC)c2)cc1`, the growth in [1] is 47.6%; in assay [2], 89.3%; in assay [3], 93.7%; in assay [4], 56.3%; in assay [5] it was 83.4%; in assay [6], 75.1%. The growth in assay [7] was 67.3%; in assay [20], 53.7%; in assay [11], 49%; in [12], 77.8%; in assay [13], 105%; in assay [14] it was 78.2%. The growth was 88.6% in assay [15]; 80% in [16]; 82.7% in assay [17]; 86.8% in assay [18]; 76% in [19].
Turning to `N#Cc1c(NC(=O)c2ccc(Br)cc2)sc2c1CCCC2`, the growth is 37% in [1]; 37% in [2]; 45.7% in [3]; 63% in [4]; 72.7% in [5]; 47.6% in assay [6]. The growth in [7] is 54.3%; in assay [8] it was 20.4%; in [9], 32.5%; in assay [10] it was 50.2%; in assay [11], 33.3%; in assay [12], 64.6%. For the same compound, the growth was 55.7% in [13]; 69.6% in assay [14]; 53.7% in assay [16]; 16.8% in assay [17]; 39.1% in assay [18]; 16.6% in [19].
Regarding `COc1ccccc1C(=O)NC(=S)Nc1ccc(-c2nc3ccccc3[nH]2)cc1`, the growth was 109% in assay [1]; 91.1% in [2]; 46% in assay [3]; 28.5% in [4]; 59.6% in assay [5]; 71.4% in assay [6]. Also, the growth is 105% in assay [7]; 80.8% in assay [8]; 91.9% in [9]; 13.6% in [10]; 57.1% in assay [11]; 53.1% in assay [12]. Also, the growth in assay [13] is 90.5%; in [14], -60.7% (active); in assay [16], 69%; in assay [17] it was -36% (active); in assay [18] it was 36.5%; in assay [19] it was 38.7%.
With `Cc1cccc(-c2cc(O)c(C(=O)N3CCOCC3)s2)c1`, the growth in assay [1] is 28.5%; in [2], 58.6%; in assay [3], 49.1%; in [4], 58.3%; in [5], 61.7%; in [6], 60.6%. Further, the growth is 47.5% in assay [7]; 35.5% in assay [8]; 21.6% in assay [9]; 25.5% in [10]; 41.7% in [11]; 46% in assay [12]. Also, the growth in [13] was 92.1%; in assay [14] it was 77.3%; in [15], 41.7%; in assay [16] it was 50%; in [17], 15%; in assay [18], 53.8%. Further, in [19], the growth was 6.7% (active).
In the case of `CCOc1ccc(S(=O)(=O)c2ccc(C)cc2)c2c1no[n+]2[O-]`, the growth is 82.5% in assay [1]; 83.9% in [2]; 94.8% in assay [3]; 83.3% in assay [4]; 92.3% in assay [5]; 85.6% in assay [6]. Further, the growth is 71.8% in assay [7]; 67.2% in assay [20]; 67.9% in [11]; 90.7% in assay [12]; 99.1% in assay [13]; 67.5% in assay [14]. In addition, the growth in assay [15] is 77.4%; in assay [17], 85.2%; in assay [19], 71.8%.
